Experimental data reported in PubChem BioAssay AID796 (Columbia University Molecular Screening Center, 2007).
The whole screen tested about 94,000 compounds, of which about 410 (0.44%) were called active. The list comes from a sample in which actives are over-represented; it also holds similar structures and randomly drawn compounds. A number with no mark means an inactive call.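 Rule for the calls: active = inhibition above about 30% together with a positive call from visual inspection of the well image (limit read from the data); inconclusive = inhibition above a set limit but visual check negative; inactive = inhibition not above a set limit, visual check negative.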

Test: inhibitors of IL-1B driven NFkB p65 nuclear import, primary screen, imaging, HUVEC, IL-1B stimulus, high-content imaging (AID 796);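 note: nuclear over cytoplasmic p65 intensity ratio measured by imaging; 0% = IL-1B stimulated DMSO wells and 100% = unstimulated DMSO wells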
Conditions: HUVEC IL-1B NFkB p65 nuclear translocation imaging; at 2 µM; stronger effect = higher value

SMILES | inhibition
O=C(Cn1cncn1)N/N=C/c1c2ccccc2cc2ccccc12 | 10.3%
O=C(COc1ccc(Cl)cc1)NCCC1=CCCCC1 | 1.3%
NS(=O)(=O)c1ccc(Nc2nc(-c3ccccc3)cs2)cc1 | 18.6%
O=C(CSCc1c(F)cccc1Cl)NCC1CCCO1 (stereo not drawn) | -1.4%
CC(C)NC(=O)C(=O)N/N=C/c1ccco1 | -6.9%
CN1CC(c2ccccc2)C2(COc3ccccc3C2=O)C12C(=O)Nc1ccccc12 (stereo not drawn) | -0.2%
COc1ccc(S(=O)(=O)Nc2ccc3c(c2)OCO3)cc1Cl | 96.2% (active)
O=C(Nc1ccccc1-c1nnn(CC(=O)N2CCCc3ccccc32)n1)c1cccc(Cl)c1 | 9.4%
CCOc1ccc(S(=O)(=O)Nc2nc3cc(OC)ccc3s2)cc1 | -6%
Cc1ccccc1NC(=O)Cc1nnc(SCC(=O)N2CCN(c3ccccc3)CC2)n1C | -36.6%
O=C(COc1ccc(/C=N/NS(=O)(=O)c2ccccc2)cc1)NCCc1ccccc1 | 3.5%
Cc1c(C(=O)CN2CCOCC2)[nH]c2ccccc12 | -7.9%
Cc1cc(C)n(C(=O)CCNC(=O)c2ccccc2Cl)n1 | 0.3%
COC(=O)C1(O)CC(C(C)C)=NN1C(=O)c1ccc(Cl)cc1 (stereo not drawn) | -3.2%
CCc1ccccc1NC(=O)CSc1nnc([C@@H](NC(=O)OC(C)(C)C)C(C)C)o1 | 0.3%
COc1ccc(NC(=O)CSc2nc(NS(=O)(=O)c3ccc(C)cc3)cc(=O)[nH]2)cc1 | 0.1%
CC1(C)CC(=O)C=C(NCCN2CCNCC2)C1 | -15.8%
COc1cc(C(=S)N2CCOCC2)cc(OC)c1OC(=O)c1cc([N+](=O)[O-])cc([N+](=O)[O-])c1 | 2.4%
CCOc1ccc(Nc2nc(Cc3nnc(SCC(=O)NC4CCCC4)n3C)cs2)cc1 | -8.9%
COC(=O)C(NC(=O)c1ccc(OC)cc1)(Nc1ncc(S(=O)(=O)c2ccc([N+](=O)[O-])cc2)s1)C(F)(F)F (stereo not drawn) | 10.1%
C=CCn1c(COc2cccc3cccnc23)nnc1SCC(=O)OC | 30.7% (active)
C=CCn1c(COc2ccccc2C)nnc1SCC(=O)O | -19.2%
CCOC(=O)CNC(=O)CSc1nc2cccnc2n1CC | -2.1%
O=C(CSCc1ccc([N+](=O)[O-])cc1)NCCSCc1ccccc1 | 8.4%
CCOC(=O)C1Sc2[nH]c(=O)sc2C(c2ccc(Cl)cc2)C1C(=O)OCC (stereo not drawn) | -11%

SMILES | inhibition
Cc1[nH]c(=O)c(C(=O)/C=C/c2ccccc2)c2c1CCCC2 | -9.9%
CC(=O)c1nn(-c2cccc(Br)c2)cc1C(=O)c1cccc2ccccc12 | -11.3%
Cc1nc2c(-c3ccc(F)cc3)c(C)nn2c(C)c1CCC(=O)NCc1ccco1 | 8.1%
Cc1n[nH]c(=O)n1-c1ccc(Oc2ccccc2)cc1 | 3.9%
O=[N+]([O-])c1ccccc1OCCCCN1CCCCC1 | 1.7%
COc1ccc(Cc2nnc(SCC(=O)c3cccc([N+](=O)[O-])c3)n2C)cc1 | -8.8%
Nc1nc(Br)c2ccccc2c1-c1ccc(F)cc1 | -12.8%
COC(=O)c1ccc(C(=O)OC)c(NC(=S)N2CCCCC2)c1 | 8.4%
COc1ccc(F)cc1S(=O)(=O)Nc1ccc2c(c1)OCO2 | -3.1%
c1ccc(-n2nc3ccccc3n2)cc1 | 18%
O=C1c2ccccc2C(=O)N1CCC(c1ccccc1)c1ccco1 (stereo not drawn) | -2.1%
Cc1nc(C)c(C(=O)N(c2ccc(C)c(C)c2)C(C(=O)NCc2ccco2)c2ccccc2)s1 (stereo not drawn) | -3.5%
CNC(=S)NNC(=O)c1sccc1OCc1ccccc1 | -4%
O=C(NC1CCN(C(=S)NCc2ccco2)CC1)c1ccc(F)cc1 | -2.5%
COc1ccccc1OCc1nc2ccccc2s1 | 9.7%
Cc1cc(C)c2nc(NC(=O)c3ccc4c(c3)OCO4)sc2c1 | 9%
Cc1ccc(-n2c(=O)cc(N3CCN(Cc4ccccc4)CC3)[nH]c2=O)cc1 | -36.5%
Cc1cccc(COc2ccccc2/C=N/Nc2ccc([N+](=O)[O-])cc2)c1 | -18.1%
CC(=O)Nc1ccc(N2C(=O)C3C4CC(=O)C(c5ccccc54)C3C2=O)cc1 (stereo not drawn) | 4.6%
C=CCOc1ccc(Cl)cc1CNCCCN1CCOCC1 | 5.6%
COc1cc(OC)cc(C(=O)NC2CCN(C(=O)N3c4ccccc4Sc4ccccc43)CC2)c1 | -1.1%
Cc1cccc(-n2nc3c(c2NC(=O)c2ccc(Br)o2)CSC3)c1C | 0%
COC(=O)c1ccc(CSc2ccc3nnc(-c4ccccc4)n3n2)o1 | -0.1%
COc1ccccc1C1C2=C(COC2=O)Nc2cc3c(cc21)OCO3 (stereo not drawn) | 39.9% (active)
Cc1cc2c(c(=O)n1C)C(C(C)C)C(C#N)=C(N)O2 (stereo not drawn) | 3.4%

SMILES | inhibition
COc1ccc(Cl)cc1NC(=O)CN(C)C(=O)CNC(=O)C12CC3CC(CC(C3)C1)C2 | -36%
CCOc1ccc(NC(=O)C2CCCN(C(=O)Nc3ccccc3)C2)cc1 (stereo not drawn) | 5.5%
O=C(COc1ccc2ccccc2c1)N1CCN(C(=O)c2cccs2)CC1 | 12.1%
Cc1ccc(-c2csc(N(Cc3ccco3)C(=O)c3cccs3)n2)cc1 | 0.8%
CCN(CC)CCNc1ccc(Cl)cc1[N+](=O)[O-] | -11.6%
Cn1c(CC(=O)Nc2ccccc2)nnc1SCC(=O)c1ccccc1 | 92% (active)
Cc1cc(=O)[nH]c(SCc2cccc(F)c2)n1 | -8.1%
CSc1ccccc1-c1nnc(-c2ccc(Cl)cc2)o1 | -15.4%
CCN1CCN(C(=O)C2(NC(=O)Nc3cccc(F)c3)CCCCC2)CC1 | 9.4%
Cc1ccc(C(c2nnnn2CS(=O)(=O)c2ccc(C)cc2)N2CCC(C)CC2)cc1 (stereo not drawn) | -0.3%
CC1(C)CC(=O)C=C(NCCCNC2CCCCC2)C1 | 0%
COc1cc(/C=N/Nc2nn3cnnc3c3ccccc23)cc(OC)c1OC | -1.1%
CC(C)(CNC(=O)c1cc(=O)[nH]c2ccccc12)N1CCOCC1 | 31% (active)
CCOC(=O)/C(C#N)=C\c1c(C)cc(C)c(COC(C)=O)c1C | 8.2%
CC1C/C(=N/NC(=O)c2cccs2)CC(C)(C)C1 (stereo not drawn) | 25.5%
Cc1noc(C)c1CSCC(=O)Nc1nc2ccc(Oc3ccccc3)cc2s1 | -3.4%
O=C(NCCc1ccccc1)c1ccc(NC2=NC3CS(=O)(=O)CC3S2)cc1 (stereo not drawn) | 0.8%
O=C(CSc1nnnn1C1CCCC1)Nc1ccc2c(c1)OCCO2 | -42.7%
O=C(CN1CCCCCC1)Nc1ccc(Br)cc1Br | 5.3%
Cc1cc(C)cc(N(CC(=O)Nc2c(C)n(C)n(-c3ccccc3)c2=O)S(C)(=O)=O)c1 | -3.1%
CC(C)(C)NS(=O)(=O)CC12CCC(CC1=O)C2(C)C (stereo not drawn) | 12.7%
CCOC(=O)c1cc(NC(=O)c2ccc(Cl)cc2)c(=O)oc1-c1ccccc1 | -5.2%
CCCOC(=O)Nc1sc2c(c1C(=O)OCC)CCC2 | 4.6%
COc1cccc(/C=N/NC(=O)c2cccc([N+](=O)[O-])c2)c1OS(=O)(=O)c1ccc(C)cc1 | 1.2%
Cc1[nH]nc(-c2ccc(OCc3cnn(-c4ccccc4)c3)cc2O)c1Oc1ccc(Cl)cc1 | -4.6%

SMILES | inhibition
CCCc1ccc(-c2c(C)sc(NC(=O)c3ccnn3C)c2C#N)cc1 | 3.3%
Nc1ccc(-c2sc(N)nc2-c2ccccc2)cc1 | 1.6%
COc1ccc(/C=N/Nc2nc3ccccc3o2)cc1OC | 45.9% (active)
CCc1ccccc1NC(=O)CSc1nnc([C@@H](NC(=O)OC(C)(C)C)C(C)CC)o1 (stereo partly drawn) | -19.4%
COC(=O)c1c(-c2cccs2)csc1NC(=O)CSc1ncnc2sc(C)c(C)c12 | -10.3%
c1cncc(-c2nnc3n2C2(CCCCC2)Cc2ccccc2-3)c1 | -4.9%
Cn1cnc([N+](=O)[O-])c1Sc1ccccc1 | 7%
CC(CC(=O)Nc1cc(C(F)(F)F)ccc1Cl)c1ccccc1 (stereo not drawn) | -2.6%
CN(C(=O)CSc1nc(C2CC2)nc2ccccc12)c1nc(-c2ccccc2)cs1 | 6.8%
COc1ccc(C(=O)NN(C)c2nc(-c3ccccc3)cc(C)c2S(C)(=O)=O)cc1 | -10.1%
O=C(CSc1nnc(-c2c[nH]c3ccccc23)o1)c1ccccc1 | 11.5%
Cc1cccc(C(=O)Nc2ccccc2N2CCN(c3ccc(F)cc3)CC2)c1 | 4.6%
c1ccc2c(C[n+]3csc4ccccc43)cccc2c1 | -13.2%
CC1=NN(Cc2ccccc2)C(=O)/C1=C/c1ccc(N(C)C)cc1 | -0.4%
C=CCN1C(=O)C(Cc2cccc(Cl)c2)S/C1=N/N=C/c1ccco1 (stereo not drawn) | 6.5%
Cc1ccc(SCC(=O)Nc2ncc(C)s2)cc1 | -75.7%
COc1ccc(C2=NOC3(CC(=O)N(c4ccc(Cl)cc4)C3=O)C2)c(OC)c1 (stereo not drawn) | 0.4%
O=C1NC(c2cc3c(cc2Cl)OCO3)Oc2ccccc21 (stereo not drawn) | -2.5%
COC(=O)Nc1c(C)n(C)n(-c2ccccc2)c1=O | -18.8%
CC1CCCCC1NC(=O)C1CCCN1S(=O)(=O)c1cccc2nsnc12 (stereo not drawn) | -27%
c1ccc(C(c2ccccc2)N2CCN(Cc3nnnn3C3CCCCC3)CC2)cc1 | 10.8%
Cc1cccc(NC(=O)c2ccccc2NC(=O)C(C)(C)C)n1 | -6.8%
O=S1(=O)C=C(SCCN2CCCC2)c2ccccc21 | -1.4%
